# Source: PubChem BioAssay
# Values joined by “and” are separate entries in the source; they are usually repeats but may differ in a detail not shown here. Equal entries are not always repeated. Active and inactive are the calls of the source. Cut-off read from the data, not from the text of the source, unless noted: active = inhibition above about 80%; inactive = the rest.
# Legend:
# [1] = liver-stage malaria parasite growth inhibition, primary screen, cell-based, HepG2, luciferase luminescence, HepG2 viability (AID 624349; in the data active = parasite load remaining mostly below about 12%, no sharp cut-off; inactive = mostly above about 10%;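 note: 100% = mean of DMSO negative control wells on the same plate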); settings: P. berghei liver stage in HepG2, luciferase luminescence, concentration not given here; parasite load remaining: stronger effect = lower value; viability: measured here: HepG2 viability without parasites
# [2] = target: 6-phosphogluconate dehydrogenase, decarboxylating (Homo sapiens) (UniProt P52209); assay: 6PGD enzyme inhibitors, primary screen, biochemical, human, recombinant enzyme, NADPH absorbance (AID 1159550;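 active = at least 20% inhibition of 6-phosphogluconate dehydrogenase activity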); settings: recombinant 6PGD, NADPH absorbance 341 nm; at 10 µM; stronger effect = higher value
# Chain of 6-phosphogluconate dehydrogenase, decarboxylating (Homo sapiens) (P52209 whole entry, looked up): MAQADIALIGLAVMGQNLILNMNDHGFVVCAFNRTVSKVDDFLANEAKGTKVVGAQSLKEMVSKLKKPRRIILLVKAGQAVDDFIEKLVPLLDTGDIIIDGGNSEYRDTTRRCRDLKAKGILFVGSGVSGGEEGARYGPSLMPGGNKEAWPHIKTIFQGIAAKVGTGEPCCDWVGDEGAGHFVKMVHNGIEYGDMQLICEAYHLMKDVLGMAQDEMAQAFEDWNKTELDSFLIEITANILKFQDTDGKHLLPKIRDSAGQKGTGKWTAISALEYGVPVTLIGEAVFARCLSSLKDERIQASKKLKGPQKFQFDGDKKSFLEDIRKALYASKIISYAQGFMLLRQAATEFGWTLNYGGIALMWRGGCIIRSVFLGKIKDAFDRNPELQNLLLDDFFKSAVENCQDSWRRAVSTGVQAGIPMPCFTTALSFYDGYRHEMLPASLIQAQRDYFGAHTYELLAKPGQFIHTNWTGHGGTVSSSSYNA
# [3] = sensitizers of A549 cells to miR-34 induction, primary screen, imaging, A549 dox-inducible miR-34, nuclei and caspase counts (AID 1347080;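 active = compounds whose cell count with miR-34 switched on is under 0.7 times the count with it off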); settings: A549 miR-34 inducible, Hoechst nuclei count, 48 h
# [4] = target: Mitogen-activated protein kinase 7 (Homo sapiens) (UniProt Q13164); assay: ERK5 transactivation activators in reporter cells, primary screen, cell-based, HTS (AID 1508626;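 active = luciferase signal above three times the same-plate solvent-only control wells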;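 note: luciferase driven by Gal4-ERK5 fusion binding five Gal4 sites before minimal TATA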); settings: HeLa Gal4-ERK5 transactivation, 18 h, at 5 µM, stronger effect = higher value
# Chain of Mitogen-activated protein kinase 7 (Homo sapiens) (Q13164 whole entry, looked up, the tested form may be a part): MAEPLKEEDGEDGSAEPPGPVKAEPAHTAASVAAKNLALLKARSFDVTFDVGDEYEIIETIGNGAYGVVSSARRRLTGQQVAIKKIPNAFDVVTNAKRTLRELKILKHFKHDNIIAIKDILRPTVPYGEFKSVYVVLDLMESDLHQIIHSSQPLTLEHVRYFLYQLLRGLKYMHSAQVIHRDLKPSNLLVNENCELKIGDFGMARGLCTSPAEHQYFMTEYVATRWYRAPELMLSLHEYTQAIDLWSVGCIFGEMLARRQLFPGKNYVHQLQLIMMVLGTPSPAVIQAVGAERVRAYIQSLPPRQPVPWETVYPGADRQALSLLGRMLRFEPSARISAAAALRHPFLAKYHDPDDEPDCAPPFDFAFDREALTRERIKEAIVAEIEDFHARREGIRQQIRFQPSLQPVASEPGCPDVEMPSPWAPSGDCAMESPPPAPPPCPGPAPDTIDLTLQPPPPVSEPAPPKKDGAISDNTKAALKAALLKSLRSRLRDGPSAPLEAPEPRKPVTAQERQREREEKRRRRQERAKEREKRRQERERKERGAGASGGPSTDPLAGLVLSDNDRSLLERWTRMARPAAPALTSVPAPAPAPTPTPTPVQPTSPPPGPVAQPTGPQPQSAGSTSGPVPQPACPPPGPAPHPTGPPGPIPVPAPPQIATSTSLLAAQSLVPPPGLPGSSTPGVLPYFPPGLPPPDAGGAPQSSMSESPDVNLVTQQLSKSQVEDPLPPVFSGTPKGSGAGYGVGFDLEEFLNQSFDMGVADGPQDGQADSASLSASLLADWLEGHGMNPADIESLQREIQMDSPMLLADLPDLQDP
# [5] = viability rescue of complex I mutant cybrids, primary screen, cell-based, galactose medium, ATP luminescence (AID 1645843;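 active = z-score of at least 1.8 in each of two replicates, scored against plate mean and spread of sample wells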;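 note: positive z means more ATP and so rescue of galactose-driven cybrid death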); settings: complex I mutant cybrid cells, 72 h, stronger effect = higher value
# [6] = LFS_MB_P medulloblastoma growth inhibition, cell-based, chromothripsis tumors, cisplatin or BGB combos (AID 1671449); settings: LFS_MB_P medulloblastoma cells;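 note: cells exposed for 96 hours; 0% = vehicle DMSO and 100% = killing by high DMSO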
# [7] = HDN33 neuroblastoma growth inhibition, cell-based, chromothripsis tumors, cisplatin or BGB combos (AID 1671450); settings: HDN33 neuroblastoma cells, stronger effect = higher value;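 note: cells exposed to compound for four days; 0% = vehicle DMSO and 100% = cell killing by high DMSO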
# [8] = ICB984 medulloblastoma cell growth inhibition, synergistic combos for chromothripsis tumors, cisplatin or BGB combos (AID 1671451; call rule not given here;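 note: cells exposed for 96 hours before readout; 0% = vehicle DMSO and 100% = killing by high DMSO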); settings: ICB984 medulloblastoma cells, drug combinations, stronger effect = higher value
# [9] = LFS_MB_1R medulloblastoma cell growth inhibition, synergistic combos for chromothripsis tumors, cisplatin or BGB combos (AID 1671452); settings: LFS_MB_1R medulloblastoma cells, stronger effect = higher value;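 note: cells exposed for 96 hours before readout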
# [10] = HTB85 osteosarcoma cell growth inhibition, synergistic combos for chromothripsis tumors, BGB or cisplatin IC20 combos (AID 1671453); settings: HTB85 osteosarcoma cells, drug combinations, stronger effect = higher value;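 note: cells exposed for 96 hours before readout; 0% = vehicle DMSO and 100% = high DMSO killing control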
# [11] = CRL2098 osteosarcoma cell growth inhibition, synergistic combos for chromothripsis tumors, BGB or cisplatin IC20 combos (AID 1671454); settings: CRL2098 osteosarcoma cells, drug combinations, stronger effect = higher value;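 note: cells exposed for 96 h before readout; 0% = vehicle DMSO and 100% = killing by high DMSO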
# [12] = HD-MB03 medulloblastoma cell growth inhibition, synergistic combos for chromothripsis tumors, BGB or cisplatin IC20 combos (AID 1671455; in the data active = inhibition above about 83%;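 note: 0% = vehicle DMSO and 100% = high DMSO as cytotoxic control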); settings: HD-MB03 medulloblastoma cells, stronger effect = higher value
# [13] = UWB1.289 ovarian carcinoma cell growth inhibition, synergistic combos for chromothripsis tumors, BGB or cisplatin combos (AID 1671456); settings: UWB1.289 ovarian carcinoma cells, stronger effect = higher value;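 note: cells exposed to compound for four days; 0% = vehicle DMSO and 100% = killing by high DMSO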
# [14] = LFS_MB_2R medulloblastoma cell growth inhibition, synergistic combos for chromothripsis tumors, cisplatin combos (AID 1671457); settings: LFS_MB_2R medulloblastoma cells, stronger effect = higher value;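 note: cells exposed to compound for four days before readout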
# [15] = MDA-MB-436 breast carcinoma cell growth inhibition, synergistic combos for chromothripsis tumors, BGB or cisplatin combos (AID 1671458; call rule not given here;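 note: cells exposed for 96 hours; 0% = vehicle DMSO and 100% = killing by high DMSO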); settings: MDA-MB-436 breast carcinoma growth inhibition, drug combinations, stronger effect = higher value
# [16] = UWB1.289_BRCA1 ovarian cancer growth, cell-based, BGB or cisplatin combinations (AID 1671459); settings: UWB1.289 BRCA1 ovarian carcinoma, drug combinations, stronger effect = higher value
# [17] = human astrocyte viability loss, single and combined drugs, cytotoxicity control for chromothriptic childhood tumor combination screen, cell-based, BGB or cisplatin IC20 combos (AID 1671460); settings: Human astrocytes, drug combinations, stronger effect = higher value;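 note: cells exposed to compounds for 96 hours before viability readout; 0% = vehicle and 100% = killing control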
# [18] = growth inhibition of BT084 medulloblastoma cells, cell-based, ICGC_MB145, cisplatin and BGB IC40 combos (AID 1671461); settings: drug combinations, stronger effect = higher value;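 note: cells exposed to drugs for 96 hours; 0% = vehicle DMSO and 100% = high DMSO full killing control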
# [19] = growth inhibition of RCMB18 medulloblastoma cells, cell-based, cisplatin and BGB IC40 combos (AID 1671462); settings: stronger effect = higher value;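 note: cells exposed to compound for four days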
# [20] = growth inhibition of CRL1545 osteosarcoma cells, cell-based, cisplatin and BGB IC20 combos (AID 1671464); settings: stronger effect = higher value;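 note: cells exposed to compound for 96 hours before readout; 0% = vehicle DMSO and 100% = high DMSO killing control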
# [21] = stronger effect = lower value, cell number ratio, induced over uninduced
# [22] = measured here: relative caspase fold change +Dox/-Dox
# [23] = measured here: total cells with miR-34 induction, stronger effect = lower value
# [24] = measured here: total cells without miR-34 induction
# [25] = measured here: combination with BGB IC40, at 0.05 µM
# [26] = measured here: with BGB IC20 combination, at 0.5 µM
# [27] = measured here: with cisplatin IC20 combination, at 0.5 µM
# [28] = measured here: combination with cisplatin, at 0.5 µM
# [29] = measured here: combination with cisplatin, at 5 µM
smiles,measurement,setting,value
C1CCN2C[C@@H]3C[C@H](CN4CCCC[C@@H]34)[C@H]2C1,parasite load remaining,[1],83.5% (inactive)
same,viability,[1],82.9%
same,inhibition,[2],11% (inactive)
same,fold change,[3]; [21],0.85 (inactive)
same,fold change,[3]; [22],3.93
same,cell count,[3]; [23],10700
same,cell count,[3]; [24],12500
same,luciferase signal,[4],68 AU (inactive)
COc1cc(C2c3cc4c(cc3C(OC3OC5COC(C)OC5C(O)C3O)C3COC(=O)C23)OCO4)cc(OC)c1O (configuration not stated),inhibition,[2],-3.12% (inactive)
same,fold change,[3]; [21],0.803 (inactive)
same,fold change,[3]; [22],1.95
same,cell count,[3]; [23],3290
same,cell count,[3]; [24],4090
same,z-score,[5],-1.39 (inactive)
same,inhibition,"[6]; at 0.5 µM, stronger effect = higher value",-32.6% (inactive) and -17.8% (inactive)
same,inhibition,"[6]; measured here: combination with BGB IC20, at 0.005 µM",-28.8% and 2.01%
same,inhibition,"[6]; measured here: combination with BGB IC40, at 0.005 µM",-24.3% and 13.4%
same,inhibition,[6]; [25],-29.9% and -0.69%
same,inhibition,"[6]; measured here: combination with cisplatin, at 0.5 µM, stronger effect = higher value",-45.5% and -45.4%
same,inhibition,"[6]; measured here: combination with cisplatin, at 5 µM, stronger effect = higher value",-34.4% and -6.98%
same,inhibition,"[7]; BGB combo, at 5 µM",47.6% and 64.8%
same,inhibition,[7]; at 0.5 µM,15.7% (inactive) and 26.2% (inactive)
same,inhibition,"[7]; cisplatin combo, at 5 µM",44.6% and 49%
same,inhibition,[7]; [26],15.9% and 28.5%
same,inhibition,[7]; [27],-1.85% and 5.29%
same,inhibition,"[7]; single agent, at 5 µM",68.9% and 70.5%
same,inhibition,"[8]; BGB IC20 combo, at 0.005 µM",-20.6% and 5.1%
same,inhibition,"[8]; BGB IC40 combo, at 0.005 µM",-32.2% and -0.661%
same,inhibition,"[8]; BGB IC40 combo, at 0.05 µM",-74.4% and -28.1%
same,inhibition,[8]; at 0.5 µM,-29.8% (inactive) and -8.32% (inactive)
same,inhibition,"[8]; cisplatin combo, at 0.05 µM",-80.7% and -31.6%
same,inhibition,"[8]; cisplatin combo, at 0.5 µM",-45.1% and -7.65%
same,inhibition,"[8]; cisplatin combo, at 5 µM",-73.3% and -20.4%
same,inhibition,"[8]; measured here: 5 uM single agent, at 5 µM",-13% and -19.7%
same,inhibition,[9]; at 0.5 µM,-24.1% (inactive) and -15.7% (inactive)
same,inhibition,[9]; [25],-34.7% and -15.9%
same,inhibition,[9]; [28],-23.9% and -48.9%
same,inhibition,[9]; [29],-59.7% and -24.4%
same,inhibition,[10]; at 0.5 µM,3.37% (inactive) and 12.3% (inactive)
same,inhibition,"[10]; measured here: with BGB IC20, at 0.5 µM",-1.07% and 17.8%
same,inhibition,"[10]; measured here: with BGB IC20, at 5 µM",84.3% and 86%
same,inhibition,"[10]; measured here: with cisplatin IC20, at 0.5 µM",-5.76% and 1.07%
same,inhibition,"[10]; measured here: with cisplatin IC20, at 5 µM",76.7% and 87%
same,inhibition,"[10]; single agent, at 5 µM",84.8% and 89.6%
same,inhibition,[11]; at 0.5 µM,-81.8% (inactive) and -42.5% (inactive)
same,inhibition,"[11]; measured here: combination with BGB at IC20, at 0.5 µM",-58% and -65.7%
same,inhibition,"[11]; measured here: combination with cisplatin at IC20, at 0.5 µM",-127% and -42.7%
same,inhibition,[12]; at 0.5 µM,58.9% (inactive) and 63.9% (inactive)
same,inhibition,"[12]; measured here: combo with BGB at IC20, at 0.5 µM",56.6% and 69.3%
same,inhibition,"[12]; measured here: combo with cisplatin at IC20, at 0.5 µM",64.2% and 61.2%
same,inhibition,[13]; at 0.5 µM,-3.51% (inactive) and 0.59% (inactive)
same,inhibition,"[13]; measured here: inhibition with BGB combination, at 0.05 µM",2.23% and -16.8%
same,inhibition,"[13]; measured here: inhibition with cisplatin combination, at 0.05 µM",-32.6% and -11.7%
same,inhibition,[14]; at 0.5 µM,-20.7% (inactive) and -2.13% (inactive)
same,inhibition,[14]; [28],-26.1% and 1.95%
same,inhibition,[14]; [29],-15.5% and -45.8%
same,inhibition,[15]; at 0.5 µM,19.1% (inactive) and 27.8% (inactive)
same,inhibition,"[15]; measured here: BGB combination, at 0.5 µM",8.19% and 23.7%
same,inhibition,"[15]; measured here: BGB combination, at 5 µM",34% and 51.6%
same,inhibition,"[15]; measured here: cisplatin combination, at 0.5 µM",17.4% and 18.9%
same,inhibition,"[15]; measured here: cisplatin combination, at 5 µM",53.5% and 66.5%
same,inhibition,"[16]; BGB combination, concentration series, at 5 µM",13% and 11.6%
same,inhibition,[16]; at 0.5 µM,-8.08% (inactive) and 2.75% (inactive)
same,inhibition,"[16]; cisplatin combination, concentration series, at 5 µM",-5.18% and 30.7%
same,inhibition,[17]; at 0.5 µM,37.7% (inactive) and 21.4% (inactive)
same,inhibition,"[17]; measured here: combo with BGB IC20, at 0.5 µM",41.3% and 27.7%
same,inhibition,"[17]; measured here: combo with cisplatin IC20, at 0.5 µM",11.1% and -19.1%
same,inhibition,[18]; at 0.5 µM,-29.6% (inactive) and -14.9% (inactive)
same,inhibition,"[18]; cisplatin combination, at 0.5 µM",-28.5% and -4.54%
same,inhibition,"[18]; cisplatin combination, at 5 µM",10.8% and 15.8%
same,inhibition,"[18]; measured here: BGB IC40 combination 0.05 uM, at 0.05 µM",35.1% and 9.21%
same,inhibition,"[18]; single agent, at 5 µM",-17.9% and 3.25%
same,inhibition,[19]; at 0.5 µM,-14.2% (inactive) and -26.4% (inactive)
same,inhibition,"[19]; cisplatin combo, at 5 µM",-20.2% and -20.5%
same,inhibition,"[19]; measured here: BGB IC40 combination, at 0.05 µM",-25.5% and -24.7%
same,inhibition,[19]; [28],-16.3% and -39.4%
same,inhibition,"[19]; single agent, at 5 µM",-18.8% and -0.235%
same,inhibition,[20]; at 0.5 µM,27.6% (inactive) and 42.6% (inactive)
same,inhibition,[20]; [26],19.9% and 59.6%
same,inhibition,[20]; [27],30.4% and 32.6%
same,inhibition,"[20]; single agent, at 0.05 µM",-27% and -16.2%
same,inhibition,"[20]; single agent, at 5 µM",72.5% and 78.1%
